Data taken from paper PMC5540273 (PLoS ONE, 2017).

How the values were obtained:
Settings in all cases: concentration: 1 μM, replicates: in singlicate; n = 1
[1] = test system: T1, PFTK1
T1 construct: gene CDK14

[2] = test system: PHKG1
[3] = test system: PHKG2
[4] = test system: PIK3C2B
[5] = test system: PIK3C2G
[6] = test system: PIK3CA
[7] = test system: PIK3CB
[8] = test system: PIK3CD
[9] = test system: PIK3CG
[10] = test system: T2, PIK4CB
T2 construct: gene PI4KB
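Also: KINOMEscan kinase panel screen.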

SMILES	%Inh [1] [%]	%Inh [2] [%]	%Inh [3] [%]	%Inh [4] [%]	%Inh [5] [%]	%Inh [6] [%]	%Inh [7] [%]	%Inh [8] [%]	%Inh [9] [%]	%Inh [10] [%]
CC(C)Oc1ccc2c(-c3ccnc(Nc4ccc(N5CCN(C)CC5)cc4)n3)cnn2n1 [GW696155]	55	51	84	0	0	0	21	45	30	33
N#Cc1c(N2CCOCC2)sc(-c2ccn[nH]2)c1-c1ccc(Cl)cc1	19	9	0	31	37	90	97	46	20	16
NCC(NC(=O)c1cc(-c2cn[nH]c2)c(-c2ccnc3[nH]ccc23)s1)c1ccccc1.O=C(O)C(F)(F)F.O=C(O)C(F)(F)F (stereo not shown) [GSK1325775]	21	18	26	0	0	0	0	24	3	26
Cc1cn2c(=O)cc(N3CCOCC3)nc2n1Cc1cccc(Cl)c1Cl [GSK2334006]	0	14	14	36	1	3	88	100	22	0
Cc1cccc(-c2nc(Nc3ccc4ncsc4c3)c3ccccc3n2)n1 [GW867588]	0	0	0	0	10	0	0	30	0	28
O=c1cc(N2CCOCC2)nc2n(Cc3cccc(F)c3)ccn12 [GSK2297430]	12	0	0	0	0	0	99	6	0	0
Cc1nnc(-c2ccc3ncc(-c4ccc(S(C)=O)cc4)n3c2)o1 (stereo not shown)	0	20	0	13	28	3	64	0	3	0
Cc1c(Cn2c(C)nn3c(=O)cc(N4CCOC(C)C4)nc23)cccc1C(F)(F)F (stereo not shown) [GSK2344444]	48	0	0	31	24	5	97.4	92.7	64	0
O=c1cc(N2CCOCC2)nc2n(Cc3cccc(C(F)(F)F)c3)ccn12 [GSK2297543]	12	0	4	0	0	0	96.5	28	8	0
COCCNC(=O)c1ccc(-c2cc(C(=O)NC3CC3)cc(F)c2C)cc1 [GW868318]	18	6	0	0	38	28	49	42	29	40
O=C(c1ccc(-c2cc(-c3c[nH]nc3-c3ccccn3)ccn2)cc1)N1CCOCC1 [GW812171]	20	1	0	0	0	29	0	0	0	8
O=C(Nc1cccc(-c2nn3ncccc3c2-c2ccnc(Nc3cccc(C(F)(F)F)c3)n2)c1)c1c(F)cccc1F [GSK299495]	11	0	0	0	0	0	0	25	0	0
N#Cc1ccc(-c2cc(-c3c[nH]nc3-c3ccccn3)ccn2)cc1 [GW693028]	19	0	0	0	0	0	0	0	0	0
CCn1cnc2c(N)ncnc21 [GW345098]	2	4	13	27	31	29	0	0	21	1
Cn1cc(-c2ccc3c(c2)CCN3C(=O)Cc2ccccc2Cl)c2c(N)ncnc21 [GSK2608885]	8	1	0	0	0	0	11	30	3	8
Cl.Nc1ncnc2occ(-c3ccc(NC(=O)Nc4cc(C(F)(F)F)ccc4F)cc3)c12 [SB-707548]	79	0	8	0	23	0	8	27	6	0
